From PubChem BioAssay
Pf Dd2 inh = blocks in vitro growth of P. falciparum Dd2; P. falciparum Dd2 growth, SYBR Green, 72 h; Potency, µM (doses to about 28.9 µM), without a hit: at the top dose activity, negative = inhibition, most hits filed as inhibitors; 4.3% of 120,000 active; active = well fitted inhibition curve with a large enough effect;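 also: plate controls were DMSO vehicle for no effect and reference drug for full effect; nearly all actives have a fitted effect of over 65% in size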
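Infected erythrocytes (Dd2, 0.3% parasitemia, 2.5% hematocrit final) are added to compound in RPMI-1640/Albumax II medium, grown 72 h at 37C in low oxygen, then lysed with saponin/Triton-X containing SYBR Green and read by fluorescence.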
Starred values were filed as active, the others as inactive; [ ] = another dose, or the depositor's remark. The sample as a whole holds a higher share of hits than the screen did. Potency is read from the fitted curve at half-maximal effect.

For COc1ccc(C(=O)Nc2cc(NC(=O)c3ccco3)ccc2OC)cc1Cl the results were Pf Dd2 inh 24%.
For CCc1ccc(-n2c(-c3ccccc3)c(C)n3c4c(=O)n(C)c(=O)n(C)c4nc23)cc1 the results were Pf Dd2 inh 9%.
Screening O=C(NCc1ccccc1)C1CCC(=O)N1C1CCN(C(=O)c2ccc(F)cc2F)CC1 (configuration not stated) returned Pf Dd2 inh -25%.
O=C(NCc1cccc(Br)c1)c1ccc(NC(=O)N2CCCCc3ccccc32)cc1 was read as Pf Dd2 inh -3%.
For Cc1ccccc1NC(=O)CSc1nc2ccc(NC(=O)c3ccccc3)cc2s1 the results were Pf Dd2 inh 14%.
CSCC(=O)N[C@H]1CCN2C(=O)c3ccc(Cl)cc3NC(=O)[C@H]12 was read as Pf Dd2 inh 1%[44.1 µM].
CCc1cccc2c(C(CC(=O)NCCc3ccccc3)c3cccc4c3OCO4)c[nH]c12 (configuration not stated) was read as Pf Dd2 inh inactive.
`CN1CCC(N2C[C@@H]3C[C@H]2C(=O)N(Cc2ccc(OC(F)(F)F)cc2)c2ccccc2O3)CC1` gave Pf Dd2 inh 10µM*.
O=S(=O)(Nc1nc2n(n1)C(c1ccc(F)cc1)C=C(c1ccccc1)N2)c1ccccc1 (configuration not stated) was read as Pf Dd2 inh 0%.
For CCN1CCN(CC(=O)N2C[C@@H](C(=O)O)[C@H](c3ccccc3OC)C2)CC1 the results were Pf Dd2 inh -12%.
`Cc1ccc(C(c2cccnc2)n2cc(-c3cncnc3)nn2)cc1C` (configuration not stated) gave Pf Dd2 inh 4%.
For O=C(C[C@@H]1C[C@H]2O[C@H](CNC3CCC3)[C@@H](O)[C@H]2O1)N1CCC(F)(F)C1 the results were Pf Dd2 inh inactive.
`CNC(=O)c1ccc(Nc2nnc(-c3ccc(C)c(S(=O)(=O)N(C)C)c3)c3ccccc23)cc1` gave Pf Dd2 inh -11%.
O=C1CCN(C2CCOCC2)CCCC(c2nc(-c3cccnc3)no2)CCN1 (configuration not stated) was read as Pf Dd2 inh -1%.
Screening COCc1cn(C[C@H]2C[C@@H](NS(C)(=O)=O)[C@H](O)[C@@H]2O)nn1 returned Pf Dd2 inh 38%[44.1 µM].
Screening N#Cc1cccnc1N1CCC(NC(=O)c2ccc3cccc(F)c3n2)CC1 returned Pf Dd2 inh inactive.
For O=S(=O)(c1ccccc1)N(C1CC1)C1CCN(c2ncncn2)CC1 the results were Pf Dd2 inh -18%.
`COc1ccc(C(=O)N2CCC3(CC2)COc2ccccc2[S+](=O)([O-])N3)cc1` gave Pf Dd2 inh 0%.
For O=C(NC1CCCCC1)c1cc2n(n1)CC(c1ccc(Cl)cc1)OC2 (configuration not stated) the results were Pf Dd2 inh -24%.
O=c1c2cc(-c3ccccc3)nn2ccn1CC(O)c1ccccc1 (configuration not stated) was read as Pf Dd2 inh inactive.
Screening CCOc1ccc(CN2CCN(C3CCN(C(C)C)CC3)CC2CCO)cc1 (configuration not stated) returned Pf Dd2 inh -5%.
CCCN1CCc2[nH]cnc2C12CCN(C(=O)CC1C=CS(=O)(=O)C1)CC2 (configuration not stated) was read as Pf Dd2 inh 22%.
`COc1coc(CN2CCCC(CCc3ccccc3F)C2)cc1=O` (configuration not stated) gave Pf Dd2 inh inactive.
`O=C(NC1CCCCCC1)C1CCN(c2cn[nH]c(=O)c2)C1` (configuration not stated) gave Pf Dd2 inh -9%.
O=C(NCc1cnccn1)C1CCCN(c2cnn(Cc3ccccc3)c(=O)c2)C1 (configuration not stated) was read as Pf Dd2 inh -16%.
Screening COCCC1(NS(=O)(=O)N(C)C)CCN(S(C)(=O)=O)CC1 returned Pf Dd2 inh inactive.
Screening CC(=O)N1CCCN(C(=O)[C@@H]2Cc3cn(C)c4cccc(c34)[C@H](CC(C)C)N2)CC1 returned Pf Dd2 inh -6%[44.1 µM].
Screening O=C(NCCn1cnc2ccccc21)C1CC(=O)N(c2n[nH]c3ccccc23)C1 (configuration not stated) returned Pf Dd2 inh -6%.
For CCC(=O)N1CCc2cc(Br)cc(S(=O)(=O)CCC(=O)Nc3ccc(CC)cc3)c21 the results were Pf Dd2 inh -5%.
`CN(C)C[C@@H]1CN(c2ccccn2)C[C@H]1NC(=O)c1ccc2c(c1)OCO2` gave Pf Dd2 inh -23%.
Screening COc1ccc(C2=NOC3(CCN(Cc4ccc(F)cc4)C3)C2)cc1 (configuration not stated) returned Pf Dd2 inh 4µM*.
CC(NC(=O)COc1ccc(NC(=O)C2CC2)cn1)c1cccs1 (configuration not stated) was read as Pf Dd2 inh 26%.
Screening CCOc1ccc(-c2cc3c(=O)n(CC(O)c4ccc(C(C)C)cc4)ccn3n2)cc1 (configuration not stated) returned Pf Dd2 inh inactive.
`Cc1ccc(-c2nnc(Nc3cccc(C(F)(F)F)c3)c3ccccc23)cc1S(=O)(=O)N1CCOCC1` gave Pf Dd2 inh 10µM*.
`O=C(Nc1ccc(Oc2ccccc2)cc1)N[C@H]1CO[C@H]2[C@@H]1OC[C@@H]2n1cc(-c2ccccn2)nn1` gave Pf Dd2 inh -22%.
`CCOc1ccccc1NC(=O)c1c(NC(=O)c2cccc(C)c2)sc2c1CCCC2` gave Pf Dd2 inh 8.9µM*.
Cc1ccc(S(=O)(=O)Nc2nc3n(n2)C(c2ccccc2Cl)C=C(c2ccccc2)N3)cc1 (configuration not stated) was read as Pf Dd2 inh -2%.
For COc1ccc(-n2nc(C)c([C@@H]3C=C[C@@H](NC(=O)NC4CCCCC4)C3)c2C)cc1 the results were Pf Dd2 inh 16µM*.
`COc1ccc(C2=NOC3(CCCN(C(=O)c4ccc(C(F)(F)F)cc4)C3)C2)cc1` (configuration not stated) gave Pf Dd2 inh -19%.
CCN(CC)CCNCc1ccc(-c2ccccc2)o1 was read as Pf Dd2 inh 3.2µM*.
CCOC(=O)c1oc2ccc(S(=O)(=O)NCC3Cn4cccc4C(=O)N3C)cc2c1C (configuration not stated) was read as Pf Dd2 inh 13µM*.
COc1ccc(CNC(=O)c2ccc3c(c2)N(Cc2ccccc2F)C(=O)c2ccccc2S3(=O)=O)cc1 was read as Pf Dd2 inh inactive.
For CN(C)Cc1nnc(C2CC(NC(=O)c3ccc4c(c3)CCCO4)C2)n1C (configuration not stated) the results were Pf Dd2 inh 6%.
`O=C(NCC1CCCO1)c1cnc2c(c1)N(Cc1ccccc1)CCC2` (configuration not stated) gave Pf Dd2 inh inactive.
For O=C(N1CCc2c(nc[nH]c2=O)C1)C1(S(=O)(=O)c2ccccc2)CC1 the results were Pf Dd2 inh 0%.
`COc1ccc(Cl)cc1NC(=O)CCC1CCCN(C(=O)Cn2cccn2)C1` (configuration not stated) gave Pf Dd2 inh -8%.
CC1Oc2ccc(NC(=O)c3cccs3)cc2CN(Cc2ccc(F)cc2)C1=O (configuration not stated) was read as Pf Dd2 inh inactive.
OCC1(CN2CCCC2)CCN(C/C=C/c2ccccc2)CC1 was read as Pf Dd2 inh 7.1µM*.
O=C(Cc1c(F)cccc1Cl)N1CCC(c2noc(COc3ccc(F)cc3)n2)CC1 was read as Pf Dd2 inh inactive.
